FEN1 inhibitor – blocks human flap endonuclease 1. P39748. Recombinant FEN1 flap cleavage, fluorescence, 15 min. Potency, µM (doses to about 114 µM), without a hit: top-dose activity change, negative = inhibition, actives largely listed as inhibitors. 390,000 compounds, 0.35% hits. AID 588795; note: % is set by controls: 0 for no effect and ±100 for the full control effect; nearly all actives have a fitted effect of over 65% in size
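Read-out was taken twice, immediately and after 15 min, following addition of 50 nM substrate to 10 nM FEN1 that had sat with test compound for 15 min at room temperature. Curves came from a four-parameter Hill model.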
POLB inh – inhibitors of human DNA polymerase beta | Pol beta primer extension/strand displacement, fluorescence kinetic | 340,000 compounds, 1.3% hits | P06746 | Potency, µM (series often up to 114 µM), for the others: at the top dose activity change, negative = inhibition, usual class: inhibitors | AID 485314; note: % is set by controls: 0 for no effect and ±100 for the full control effect
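Preincubation: enzyme (10 nM) with compound, 15 min, RT. Reaction: substrate added to 50 nM final. Reads: 0 and 10 min. Analysis: normalized, Hill fit.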
Pol eta inh – blocks human DNA polymerase eta activity; Q9Y253; recombinant Pol eta, fluorescent DNA replication assay; Potency, µM (highest dose often 114 µM), for the others: top-dose activity change, negative = inhibition, most hits filed as inhibitors; 390,000 compounds, 1.2% hits; note: % is set by controls: 0 for no effect and ±100 for the full control effect
Target sequence (Q9Y253 whole entry, looked up): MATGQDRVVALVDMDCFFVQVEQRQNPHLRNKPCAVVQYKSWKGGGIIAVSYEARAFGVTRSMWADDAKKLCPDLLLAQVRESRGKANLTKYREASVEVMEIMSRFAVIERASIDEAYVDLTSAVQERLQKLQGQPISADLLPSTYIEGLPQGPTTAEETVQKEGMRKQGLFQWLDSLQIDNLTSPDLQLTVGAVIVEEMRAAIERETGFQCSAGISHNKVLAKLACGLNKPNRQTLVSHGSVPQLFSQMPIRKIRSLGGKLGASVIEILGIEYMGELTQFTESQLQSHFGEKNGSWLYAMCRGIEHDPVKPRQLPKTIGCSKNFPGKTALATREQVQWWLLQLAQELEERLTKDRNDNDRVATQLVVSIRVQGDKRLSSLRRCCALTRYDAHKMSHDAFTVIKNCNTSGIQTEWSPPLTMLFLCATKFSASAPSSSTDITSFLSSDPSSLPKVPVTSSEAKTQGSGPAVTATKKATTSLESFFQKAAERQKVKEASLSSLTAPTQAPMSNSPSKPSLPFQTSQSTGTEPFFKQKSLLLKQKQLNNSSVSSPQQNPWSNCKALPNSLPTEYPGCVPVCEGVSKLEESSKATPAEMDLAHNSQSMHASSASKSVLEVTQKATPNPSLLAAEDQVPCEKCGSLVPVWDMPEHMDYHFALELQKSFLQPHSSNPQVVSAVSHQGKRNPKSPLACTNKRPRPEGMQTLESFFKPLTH
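Fluorescent replication assay: 50 nM final substrate added after a 15 min room-temperature compound preincubation with 10 nM enzyme. Signal taken at 0 min and again at 10 min.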
Pol iota inh – inhibitors of human DNA polymerase iota; Pol iota fluorescent replication assay, 10 min; Potency, µM (highest dose often 115 µM), inactives show top-dose activity, negative = inhibition, hits mostly inhibitors; 390,000 compounds, 1% hits
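Fluorescent replication assay read twice, at 0 min and 10 min after adding 50 nM (final) substrate. Enzyme (10 nM) and compounds were first incubated 15 min at room temperature; enzyme-free buffer wells were negative controls.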
WRN inhibitor – WRN helicase (human) inhibition | Potency, µM (highest dose often 114 µM), inactives show at the top dose activity change, negative = inhibition, usual class: inhibitors | Q14191 | AID 651768 | WRN helicase unwinding, fluorescent forked duplex, kinetic | 360,000 compounds, 0.46% hits; note: % is set by controls: 0 for no effect and ±100 for the full control effect; nearly all actives have a fitted effect of over 55% in size
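Kinetic red-fluorescence monitoring (525/598 nm) tracks WRN helicase activity after 100 nM fluorophore-quencher forked duplex and 2 mM ATP are added to 20 nM enzyme pretreated 15 min at room temperature with compound.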
Pol kappa inh – inhibitors of human DNA polymerase kappa | purified Pol kappa, fluorescent DNA synthesis assay, 10 min | 400,000 compounds, 0.53% hits | Q9UBT6 | Potency, µM (series often up to 107 µM), for the others: top-dose activity, negative = inhibition, actives largely listed as inhibitors; note: % is set by controls: 0 for no effect and ±100 for the full control effect
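10 nM Pol kappa preincubated 15 min at room temperature with compounds, then reaction started with substrate at 50 nM final. Fluorescence read kinetically at 0 and 10 min; buffer-only wells served as negative control.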
Starred values were filed as active, the others as inactive; u = inconclusive; x = no result shown; ! = a repeat was not active; [ ] = remark or other dose. This is a sample that favours compounds with a hit; in the whole collection about 2.4% have one here. Calls come from the whole dose curve; as a rule, active = well fitted curve in the direction sought with a large enough effect; inconclusive = small, poorly fitted or top-dose-only effect, or another doubt; inactive = no such curve, though single readings can be large; an effect the other way counts as inactive or inconclusive. Potency is the fitted concentration of half-maximal effect.

SMILES | FEN1 inhibitor | POLB inh | Pol eta inh | Pol iota inh | WRN inhibitor | Pol kappa inh
CCCCOC(=O)C1=C(C)N(C)C(=O)NC1c1cc2c(cc1Br)OCO2 (stereo unspecified) | x | x | -12.5% | x | 3.1% | x
CC(=O)Nc1ccc(N=Cc2c(O)c3ccccc3oc2=O)cc1 | -12.1% | 2.9% | 7.9% | -31.2% | 2.5% | 2.2%
O=C(OCc1cc(=O)n2nc(-c3cccs3)sc2n1)c1ccccc1 | -9.2% | 35.5µM* | 79.4µM* | 79.4µM* | x | -23.4%
CCOc1ccccc1NC(=O)CN1C(=O)C(=O)c2ccccc21 | -1.0% | -17.0% | -14.1% | 19.1% | x | -2.8%
Cc1ccc2c(=O)c(C(=O)c3ccc(F)cc3)cn(CC(=O)NCc3ccco3)c2n1 | -10.2% | u | u | u | -7.3% | u
COc1cc(/C=C2/C(=N)N3C=CSC3=NC2=O)ccc1OCCCOc1ccccc1C | u | -2.8% | -15.5% | 22.5% | -25.0% | -18.1%
C=CCNC(=O)Cc1ccc(S(=O)(=O)N2CCOCC2)s1 | -5.4% | x | -9.7% | 8.7% | -3.7% | -11.4%
Cc1ccc(Nc2nnc(SCC(=O)NCc3ccco3)s2)cc1 | -2.1% | 10µM* | u | -20.6% | -16.2% | u
Cc1ccn2c(=O)nc(SCC(=O)Nc3cccc4ccccc34)nc2c1 | 6.0% | x | 79.4µM* | u | -2.5%[11.6 µM] | -9.5%
Cc1cc(NC(=O)CSc2ncnc3sccc23)no1 | -13.5% | 10.7% | -7.4% | -0.1% | -10.6% | -1.5%
O=C(NC(Cc1ccccc1)C(=O)O)/C(=C\c1ccco1)NC(=O)c1ccccc1 (stereo unspecified) | -2.5% | 39.8µM* | 14.1µM* | u | -27.2%[57.1 µM] | -26.8%
Cc1cc(OCC(=O)Nc2ccc(CN3CCOCC3)cc2)c2c(C)cc(=O)oc2c1 | 24.9% | 23.3% | 3.9% | 50.1µM* | 10.6% | -39.1%
CCCCCCCCCCCCCCCC[n+]1ccc(C)c2ccccc21 | 79.4µM* | x | x | -1.6% | x | -19.7%
CC[C@H](C)[C@H](NC(=O)[C@H](Cc1ccc(O)cc1)NC(=O)[C@H](Cc1cnc[nH]1)NC(=O)[C@H](CCCNC(=N)N)NC(=O)[C@H](CC(C)C)NC(=O)[C@H](C)NC(=O)[C@H](CO)NC(=O)[C@H](Cc1ccc(O)cc1)NC(=O)[C@H](Cc1ccc(O)cc1)NC(=O)[C@H](CCCNC(=N)N)NC(=O)[C@H](C)NC(=O)[C@H](CCSC)NC(=O)[C@H](CC(=O)O)NC(=O)[C@H](CCC(=O)O)NC(=O)[C@H](C)NC(=O)[C@@H]1CCCN1C(=O)[C@H](C)NC(=O)[C@H](CC(=O)O)NC(=O)[C@H](CCC(=O)O)NC(=O)CNC(=O)[C@@H]1CCCN1C(=O)[C@H](CC(N)=O)NC(=O)[C@H](CC(=O)O)NC(=O)[C@@H]1CCCN1C(=O)[C@H](CCCCN)NC(=O)[C@H](CO)NC(=O)[C@@H]1CCCN1C(=O)[C@@H](N)Cc1ccc(O)cc1)C(=O)N[C@@H](CC(N)=O)C(=O)N[C@@H](CC(C)C)C(=O)N[C@@H](CC(C)C)C(=O)N[C@H](C(=O)N[C@@H](CCCNC(=N)N)C(=O)N1CCC[C@H]1C(=O)N[C@@H](CCCNC(=N)N)C(=O)N[C@@H](Cc1ccc(O)cc1)C(N)=O)[C@@H](C)O | x | x | x | x | x | 13.7%[60.1 µM]
O=c1c2ccccc2oc2cc(-c3ccc4[nH]ccc4c3)ccc12 | 13.7% | x | -8.1% | 8.1% | -11.9% | 6.2%
COc1cccc(OCc2cc(=O)n3c(-c4ccccc4)csc3n2)c1 | -3.3% | 20µM* | -22.1% | -28.9% | x | -23.9%
CN(C)C(=O)C#Cc1ccccc1 | 22.1% | 10.8% | -6.8% | 50.5% | -10.8% | 2.0%
O=C(c1ccc2c(=O)n(Cc3ccco3)c(=S)[nH]c2c1)N1CCN(Cc2ccc3c(c2)OCO3)CC1 | u | x | x | 89.1µM* | x | u
Cc1ccc(NC2=C/C(=N/S(=O)(=O)c3cccs3)c3ccccc3C2=O)cc1 | -0.4% | -12.9% | u | u | 2.9% | -4.1%
COc1ccc(NC(=S)NC(=O)/C=C/c2ccco2)c(OC)c1 | -5.6% | 12.7% | -5.2% | -14.5% | -7.2% | -17.5%
O=C1CC(c2ccco2)CC(O)=C1C=Nc1cc(Cl)cc(Cl)c1 (stereo unspecified) | u | 39.8µM* | u | u | u | 70.8µM*
CCc1ccc(NC(=O)c2sc3nc(C)c(Cl)c(C)c3c2NC(=O)c2ccccc2)cc1 | -6.6% | 6.9% | 3.4% | -5.3% | x | -4.1%
Cc1ccc(/C=c2/sc3nnc(-c4ccccc4Cl)n3c2=O)o1 | -9.3% | 39.8µM* | 14.1µM* | u | u | -28.7%
CSCC[C@H](NC(=O)CN)C(=O)N[C@@H](CC(=O)O)C(=O)N[C@@H](CO)C(=O)N[C@@H](CC(C)C)C(=O)N[C@@H](C)C(=O)N[C@@H](Cc1ccccc1)C(=O)N[C@@H](CO)C(=O)NCC(=O)NCC(=O)N[C@@H](CC(C)C)C(N)=O | x | x | x | x | x | 10.0%[60.1 µM]
O=C(O)c1cccc(NC(=S)NC(=O)c2ccc(-c3ccc(Cl)cc3)o2)c1 | u | u | u | u | u | -30.8%
SMILES | FEN1 inhibitor | POLB inh | Pol eta inh | Pol iota inh | WRN inhibitor | Pol kappa inh
Cc1nc2cnc(N3CCN(C)CC3)nc2n(C2CC2)c1=O | x | x | x | x | x | -10.0%[60.1 µM]
COc1cccc2c1Oc1ncccc1N(C(=O)CCC(=O)NCc1cccc(C)c1)C2 | -7.7% | 27.2% | -7.1% | 39.8µM* | -5.9%[11.6 µM] | -45.0%
C/C(=N\NC(=O)c1cccc(F)c1)c1ccc(NC(=O)Cc2ccccc2)cc1 | -1.3% | -23.4% | -22.0% | 30.0% | -8.2% | -9.8%
O=C(Nc1cccc([N+](=O)[O-])c1)c1cccc(C(=O)Nc2cccc([N+](=O)[O-])c2)c1 | -19.9% | 1.12µM* | 1.6% | -13.8% | 2.7% | -9.2%
Cc1ccc(C)c(SCC(=O)Nc2ccc(S(=O)(=O)Nc3ncccn3)cc2)c1 | -2.0% | u | 50.1µM* | u | -8.5%[11.6 µM] | -0.5%
NC(N)=NN=C(/C=C/c1ccc([N+](=O)[O-])o1)/C=C/c1ccc([N+](=O)[O-])o1 | x | x | x | x | x | -3.4%[19.4 µM]
Cc1ccc(-n2c(-c3ccc(Br)cc3)c[n+]3c2CCc2ccc4cccnc4c2-3)cc1 | u | 50.1µM* | -8.9% | -2.6%[58.9 µM] | 3.5% | -0.5%
COc1ccc([N+](=O)[O-])cc1NC(=O)Nc1ccc(OC)c(OC)c1 | -15.3% | 20µM* | -9.1% | -28.7% | u | -22.0%
COc1ccc(/C=C\c2nc(O)c([N+](=O)[O-])c(=O)[nH]2)cc1O | -19.0% | 23.3% | -13.8% | 12.1% | u | -8.3%
COc1ccc(C2/C=C\CN(S(=O)(=O)c3ccc(C)cc3)C(Cc3ccccc3)C(=O)N2Cc2ccc(F)cc2)cc1 (stereo unspecified) | -19.2% | x | x | -4.9% | x | -7.6%
COc1ccc(-c2csc3ncnc(Nc4ccc(OC)c(OC)c4)c23)cc1 | -6.6% | u | u | u | x | -10.7%[60.1 µM]
C#CCOc1ccc(Cl)cc1/C=C1/C(=O)ON=C1C | 3.2% | -12.3% | -7.1% | -28.0% | -2.6% | 1.4%
CC(=O)Oc1cc(OC(C)=O)c2c(=O)cc(-c3ccc(OC(C)=O)c(OC(C)=O)c3)oc2c1 | x | x | x | x | x | 8.91µM*
O=C(O)C#CC(=O)O | -0.4% | x | x | 13.8% | x | 4.5%
C=CCOc1ccc(/C=C\c2nc(O)c([N+](=O)[O-])c(=O)[nH]2)cc1OCC | 6.8% | 5.8% | 20µM* | u | -18.2%[11.6 µM] | -7.3%
Cc1ccc(F)c(C2C3C=CCC(c4ccccc4)C3C(=O)N2Cc2ccccc2)c1 (stereo unspecified) | -16.0% | x | x | -11.2% | x | -25.4%
O=C(O)CSc1ccccc1C(=O)O | -12.6% | -0.4% | 4.0% | 15.7% | -0.7% | -4.5%
CCCCCCCCCC[n+]1ccc(/C=C/c2c[nH]c3ccccc23)c2ccccc21 | 44.7µM* | x | x | u | x | u
N/C(=N\N=C\c1ccnc2ccccc12)SC1CC(=O)N(c2ccc(Br)cc2)C1=O (stereo unspecified) | 1.1% | u | 25.1µM* | 2.7% | 0.2% | -4.5%
Nc1ncnc2c1nc(Cl)n2[C@@H]1O[C@H](CO)[C@@H](O)[C@@H]1O | 7.4% | x | x | -2.8% | x | -16.1%
COc1cc(NCCCCCCN)c2ncccc2c1OC | u | x | 44.7µM* | 11.2µM* | 50.1µM* | -9.5%
CSc1ccc(/C=N\Nc2nncn2N)cc1 | u | 3.2% | -22.4% | 5.62µM* | 9.7% | -4.1%
O=C(CSc1nc2ccccc2c2nc(-c3ccccc3)nn12)Nc1ccc(F)cc1 | 2.5% | 2.5% | -7.7% | 43.4% | x | -0.8%[60.1 µM]
